# Measurements: PubChem BioAssay AID720504 (National Center for Advancing Translational Sciences (NCATS), 2013)
# About 10,000 (2.8%) of roughly 360,000 compounds were called active. About 4% were inconclusive and are not listed. The full list was thinned out, with actives kept by preference. A number with no mark means an inactive call. The call rests on the fitted dose curve; in most records, active means well fitted inhibition curve with a large enough effect; inconclusive means small, poorly fitted or top-dose-only effect; inactive means flat fitted curve, though single readings scatter.
# Molecular target: Serine/threonine-protein kinase PLK1 (Homo sapiens) (UniProt P53350)
# Sequence (P53350 whole entry, looked up, the tested form may be a part): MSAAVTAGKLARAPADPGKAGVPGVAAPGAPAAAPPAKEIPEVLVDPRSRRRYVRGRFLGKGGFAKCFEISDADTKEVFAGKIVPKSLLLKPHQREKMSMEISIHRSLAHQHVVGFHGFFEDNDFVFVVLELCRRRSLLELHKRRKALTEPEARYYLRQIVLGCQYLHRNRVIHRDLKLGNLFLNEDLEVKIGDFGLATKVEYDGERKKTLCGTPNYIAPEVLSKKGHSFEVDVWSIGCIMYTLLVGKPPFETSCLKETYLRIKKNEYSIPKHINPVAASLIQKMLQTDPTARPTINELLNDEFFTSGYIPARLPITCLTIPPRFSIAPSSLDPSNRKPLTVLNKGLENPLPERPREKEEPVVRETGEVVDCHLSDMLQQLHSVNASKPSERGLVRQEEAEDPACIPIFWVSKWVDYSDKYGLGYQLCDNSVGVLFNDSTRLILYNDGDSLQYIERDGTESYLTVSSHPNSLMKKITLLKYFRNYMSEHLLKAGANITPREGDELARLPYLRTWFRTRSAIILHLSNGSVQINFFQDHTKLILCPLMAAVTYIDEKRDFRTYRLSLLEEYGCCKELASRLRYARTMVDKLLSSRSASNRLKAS
# Assay: qHTS for Inhibitors of PLK1-PDB (polo-like kinase 1 - polo-box domain): Primary Screen; further: nearly all actives have a fitted effect of over 65% in size; on max response, negative = inhibition: series mostly up to about 57 µM
# Settings: Plk1 PBD binding of FITC phosphopeptide, fluorescence polarization
# On the % scale 0 is the no-effect control and ±100 the full control effect; potency means the concentration at half of the fitted maximal effect.
SMILES,"max response, negative = inhibition [%]",Potency
COc1ccccc1NC(=O)C(CC(=O)O)Cc1cc(C)cc(C)c1 (configuration not stated),-4.75,
O=C(NCc1ccccc1)C1c2ccccc2OCC(=O)N1CCCN1CCOCC1 (configuration not stated),-0.492,
COc1cc(C(=S)NCc2ccccc2)cc(Br)c1O,,4.23 µM (active)
CC(Sc1nnnn1C1CCCCC1)C(=O)O (configuration not stated),,4.23 µM (active)
O=C(NCCO)c1cccc(-c2cccc3nccn23)c1,-13.3,
Nc1ccc(C(=O)Nc2ccccc2N)cc1,-11.6,
O=C(Nc1ccc(Cl)cc1)C1Cc2c(-c3ccc4c(c3)OCO4)ccnc2O1 (configuration not stated),-2.05,
COc1cc(OC)c(C(=O)N2CCCC2)cc1OC,-4.54,
COC(=O)[C@]12CCCCC=C1N(Cc1cccc3ccccc13)C(=O)[C@H](CC(=O)N1CCOCC1)C2,-13.4,
Cc1[nH][nH]c(=O)c1C(c1ccc(-c2ccc(Cl)cc2)o1)c1c(C)[nH][nH]c1=O,,26.7 µM (active)
COc1ccc(S(=O)(=O)Nc2ccc3cn[nH]c3c2)cc1[N+](=O)[O-],-11.6,
COc1ccccc1-n1cn[nH]c1=S,-29.4,
COC(=O)c1sccc1NC(=O)c1ccc(Cl)cc1,-7.12,
Cc1ccc(-c2cnc(C(O)c3cccc(C)c3C)[nH]2)cc1 (configuration not stated),2.44,
Cc1csc(NC(=O)Nc2ccccc2[N+](=O)[O-])n1,3.11,
CCN(CC)S(=O)(=O)c1ccc(NC(=O)c2cccnc2Cl)c(NC(=O)c2cccnc2Cl)c1,,23.8 µM (active)
COc1cccc(NC(=O)N(C)C[C@@H]2Oc3ncc(Br)cc3C(=O)N([C@@H](C)CO)C[C@H]2C)c1,-14.8,
Cc1ccc(S(=O)(=O)N2C[C@]3(O)C[C@@H]4C(=O)N(c5ccccc5)C(=O)[C@@H]4C[C@]3(OC(=O)NC3CC3)C2)cc1,-20.4,
CCNC(=O)C1(C)CCN(C(=O)c2ccccc2)C1 (configuration not stated),-1.07,
CCOc1ccc(CCN2C(=S)N([C@@H](CC(C)C)CN3CCC[C@@H]3CN3C(=S)NC[C@@H]3Cc3ccc(O)cc3)C[C@@H]2Cc2ccc(O)cc2)cc1,5.13,
COCCNC(=O)C1(C)CCCN(Cc2cccc(F)c2)C1 (configuration not stated),-4.61,
O=C(NCCC1=CCCCC1)c1ccc(-n2cncn2)cc1,7.38,
CCOC1=C2[C@H]([C@H]3C(=O)N(c4ccccc4)C(=O)[C@H]3C1)[C@@H](c1ccccc1)N(S(=O)(=O)c1ccc(C)cc1)[C@H]2c1ccccc1,1.42,
O=C1NC(c2ccc(-c3ccccc3[N+](=O)[O-])o2)C(C(=O)c2ccc(Cl)cc2)C(O)(C(F)(F)F)N1 (configuration not stated),-5.49,
Cc1sc2nc(-c3ccccc3F)oc(=O)c2c1C,-3.03,
Cc1cc(NC(=O)CSc2nc(C(C)C)nc3sc4c(c23)CCC(C)C4)no1 (configuration not stated),-3.46,

SMILES,"max response, negative = inhibition [%]",Potency
COc1ccc(C2C(C#N)=C(N)N(c3ncn[nH]3)C3=C2C(=O)CCC3)cc1 (configuration not stated),,26.7 µM (active)
CC1CCN(C(=O)c2ccc3c(c2)NC(=O)CN3)CC1,62.7,
Nc1ccc2nn(-c3ccc(Cl)cc3)nc2c1,-7.93,
CCc1nnc(NC(=O)C2CC(=O)N(c3ccc4c(c3)OCCO4)C2)s1 (configuration not stated),,13.4 µM (active)
Nc1nc2c(ncn2[C@@H]2O[C@H](CNS(=O)(=O)N3CCc4ccccc4C3)[C@@H](O)[C@H]2O)c(=O)[nH]1,-3.21,
CCCNC(=O)c1ccc(Cl)c(Cl)c1,,21.2 µM (active)
CSc1ncc(Sc2ccccc2)c(C(=O)O)n1,,23.8 µM (active)
CC(=O)C[C@@H]1OC[C@H](C)N1S(=O)(=O)c1ccc(C)cc1,-5.26,
Cc1ccc(S(=O)(=O)N2[C@@H](c3ccc(Br)cc3)C(C(=O)O)=C[C@H]2CC2CCCC2)cc1,,23.8 µM (active)
Cc1sc2ncn(CC(=O)NCCCC(=O)N(C)Cc3ccccc3)c(=O)c2c1C,,26.7 µM (active)
Cc1ccc(C(=O)N2CC(=O)Nc3ccc(F)cc3C2c2ccc(F)cc2)cc1 (configuration not stated),1.6,
OC[C@H]1O[C@@H](c2nc(-c3nc(-c4ccc(F)cc4)no3)cs2)[C@H](O)[C@@H](O)[C@H]1O,-9.06,
CC(C)C1C(=O)N(Cc2cn(CCC3OCCO3)nn2)CCS(=O)(=O)N1Cc1ccc(-c2ccccc2C(F)(F)F)cc1 (configuration not stated),0.333,
O=C(Nc1nsc(-c2ccccc2)n1)c1ccncc1,0.306,
O=C1c2ccccc2C(=O)N1CCCCCCN1C(=O)c2ccccc2C1=O,-2.55,
C[C@H]1CN([C@@H](C)CO)C(=O)CCCn2cc(nn2)CO[C@@H]1CN(C)S(=O)(=O)c1ccccc1C#N,-15.7,
CCOC(=O)c1cc(-c2sc(NC(=O)c3ccccc3)nc2C)n(Cc2ccccc2)n1,7.73,
O=C(C1CCN(Cc2ccc(Cl)cc2)CC1)N1CCN(Cc2ccc3c(c2)OCO3)CC1,2.77,
CC1CN(C(=O)c2cccc(NS(=O)(=O)c3ccc(Br)cc3)c2)CC(C)O1 (configuration not stated),-2.62,
CCOC(=O)c1c(NC(=S)SC)sc(C(=O)N2CCc3ccccc3C2)c1C,-5.18,
CCC(C(=O)Nc1ccc(C(C)C)cc1)c1ccccc1 (configuration not stated),2.25,
O=c1[nH]n2c(-c3ccccc3)nc(O)c2c2ccccc12,-5.86,
Cc1ccc(-c2nc3ccc(Br)cn3c2Cc2ccccc2C(F)(F)F)cc1,-28.5,
O=C(COc1ccccc1)Nc1ccc(N2CCN(C(=O)c3cccs3)CC2)cc1,,26.7 µM (active)
CC(C)(C)c1ccc(S(=O)(=O)NC(=O)C2(C)CCN2C(=O)CC2CC2)cc1 (configuration not stated),-12,
Cc1ccnc(-n2sc3ccccc3c2=O)n1,,3.77 µM (active)
